From PubChem BioAssay (Tox21)
Values without a mark were called inactive. Inconclusive results are not listed. Entries that show only a call come without a potency. Calls of active or inactive are those of the source. Unless noted, calls come from the whole dose curve.

Assays:
[1] = Nuclear factor erythroid 2-related factor 2/antioxidant responsive element (Nrf2/ARE) small molecule agonists: qHTS cell viability counter screen in human keratinocytes (AID 1919968; active = well fitted curve in the direction sought with a large enough effect in the repeat runs; an effect the other way counts as inactive or inconclusive; note: nearly all actives have a fitted effect of over 55% in size; note: potency is the fitted concentration of half-maximal effect)
Outline: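 KeratinoSens HaCaT cells, 1,500/well, preincubated 5 h, then exposed to compounds in DMSO for 23 h at 37 C/5% CO2. Viability read as CellTiter-Fluor fluorescence after 1 h, in the same wells as the ARE-luciferase read.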

[2] = Nuclear factor erythroid 2-related factor 2/antioxidant responsive element (Nrf2/ARE) small molecule agonists: luciferase reporter gene qHTS assay in human keratinocytes (AID 1919969); note: nearly all actives have a fitted effect of over 35% in size; note: potency is the fitted concentration of half-maximal effect
[3] = biological target: Gonadotropin-releasing hormone receptor (Homo sapiens) (UniProt P30968); assay: Human gonadotropin-releasing hormone receptor (GnRHR) small molecule agonists, calcium flux assay in GnRHR-HEK293 cells (AID 1920063); note: nearly all actives have a fitted effect of over 35% in size
Outline: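 HEK293 cells stably expressing human GnRHR were dye-loaded for 1 h at 37 C. Compound was added in agonist mode and fluorescence (Ex/Em 480/540) recorded kinetically for 3 min. Fifteen concentrations, triplicates.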

[4] = biological target: KiSS-1 receptor (Homo sapiens) (UniProt Q969F8); assay: Human kisspeptin (KISS1R) small molecule agonists, calcium flux assay in KISS1R-HEK293 cells (AID 1920064; active = well fitted curve in the direction sought with a large enough effect in the repeat runs; an effect the other way counts as inactive or inconclusive)
Outline: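 HEK293 cells stably expressing human KISS1R were loaded with calcium dye for 1 h at 37 C, then given compound; fluorescence (Ex/Em 480/540) was read kinetically for 3 min. Fifteen concentrations, triplicate.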

[5] = G protein-coupled receptor (GPCR) small molecule agonists, calcium flux assay: HEK293 wild type cell line counter screen (AID 1920065)
Outline: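 Wild-type HEK293 cells plated 18 h, loaded with calcium dye 1 h at 37 C, then compounds added in agonist mode (ATP as positive control). Kinetic fluorescence Ex/Em 480/540 recorded 3 min at 1 sec intervals; 15 concentrations, triplicate.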

[6] = p53 small molecule agonists, cell-based qHTS assay with human liver microsomes (AID 1963577)
Outline: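 Fluorescence of the beta-lactamase reporter in p53RE-bla cells, detected with LiveBLAzer substrate (2 h, room temperature, dark), served as the read-out after 16 h compound exposure at 37 C with human liver microsomes and NADPH, each 0.5 mg/mL final.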

[7] = p53 small molecule agonists, cell-based qHTS assay with rat liver microsomes (AID 1963578)
Outline: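 Cells carrying a p53 response element–beta-lactamase reporter were plated and rested 5 h, then dosed with compound in DMSO plus rat liver microsomes and NADPH, each at 0.5 mg/mL final. After 16 h at 37 C, LiveBLAzer substrate was added for 2 h.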

[8] = p53 small molecule agonists, cell-based qHTS assay with human liver microsomes: qHTS cell viability counter screen (AID 1963579); note: nearly all actives have a fitted effect of over 45% in size
Outline: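 Cytotoxicity counter screen: p53RE-bla, 4,000 cells/well; 5 h settle, 37 C/5% CO2; cpd + HLM 0.5 mg/mL + NADPH 0.5 mg/mL (final); 16 h, 37 C; CellTiter-Glo, 30 min RT, luminescence.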

[9] = p53 small molecule agonists, cell-based qHTS assay with rat liver microsomes: qHTS cell viability counter screen (AID 1963580); note: nearly all actives have a fitted effect of over 45% in size
Outline: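 In HCT-116 cells carrying a p53 response element-bla reporter, compounds were metabolically activated in situ by rat liver microsomes with NADPH over 16 h. Cell ATP content then served as the cytotoxicity measure.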

[10] = p53 small molecule agonists, cell-based qHTS assay: qHTS cell viability counter screen (AID 1963581); note: nearly all actives have a fitted effect of over 45% in size
Outline: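 p53RE-bla HCT-116 cells, compounds added 5 h after plating and incubated 16 h at 37 C. Cytotoxicity measured in the same wells as intracellular ATP by CellTiter-Glo luminescence after 30 min at room temperature.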

[11] = p53 small molecule agonists, cell-based qHTS assay (AID 1963582; active = well fitted activation curve with a large enough effect in the signal ratio in the repeat runs, not every such curve was filed as active; the % refers to the signal ratio)
Outline: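 p53RE-bla reporter cells, compounds added in DMSO after 5 h plating, incubated 16 h at 37 C. Beta-lactamase read via 2 h room-temperature LiveBLAzer B/G FRET substrate, fluorescence intensity.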

[12] = biological target: 5-hydroxytryptamine receptor 2A (Homo sapiens) (UniProt P28223); assay: 5-hydroxytryptamine receptor 2A (HTR2A) small molecule antagonists, cell-based qHTS assay (AID 1963586); note: nearly all actives have a fitted effect of over 45% in size; note: potency is the fitted concentration of half-maximal effect
Outline: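 Antagonist-mode intracellular calcium assay: DOI (4 nM) added after 5 min compound pre-incubation at room temperature to dye-loaded HTR2A-CHO cells. Fluorescence followed for 3 min, sampled every second.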

[13] = biological target: 5-hydroxytryptamine receptor 2A (Homo sapiens) (UniProt P28223); assay: 5-hydroxytryptamine receptor 2A (HTR2A) small molecule agonists, cell-based qHTS assay (AID 1963587); note: nearly all actives have a fitted effect of over 30% in size; note: potency is the fitted concentration of half-maximal effect
Outline: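 HTR2A-CHO cells, plated 18 h at 37 C/5% CO2, dye-loaded 1 h at 37 C; compounds in DMSO added by pin tool (agonist mode). Intracellular calcium flux read as kinetic fluorescence on FDSS over 2 min at 1 s intervals.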

[14] = biological target: Muscarinic acetylcholine receptor M1 (Homo sapiens) (UniProt P11229); assay: Cholinergic receptor muscarinic 1 (CHRM1) small molecule antagonists, cell-based qHTS assay (AID 1963588); note: nearly all actives have a fitted effect of over 40% in size
Outline: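 CHRM1-CHO calcium-flux assay, antagonist mode. Cells were seeded 18 h, dye-loaded 1 h at 37 C and given compound for 5 min at RT, then acetylcholine was added at 50nM. FDSS fluorescence was read 3 min; 15 concentrations, three runs.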

[15] = biological target: Muscarinic acetylcholine receptor M1 (Homo sapiens) (UniProt P11229); assay: Cholinergic receptor muscarinic 1 (CHRM1) small molecule agonists, cell-based qHTS assay (AID 1963589); note: nearly all actives have a fitted effect of over 35% in size
Outline: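 CHO cells stably expressing human CHRM1 were loaded with calcium dye for 1 h at 37 C, then compound was added in agonist mode. Intracellular calcium fluorescence was followed kinetically at 1 s intervals. Fifteen concentrations were tested in three independent runs.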

[16] = cAMP Responsive Elements (CRE) small molecule antagonists, cell-based qHTS assay (AID 1963591; active = well fitted inhibition curve with a large enough effect in the signal ratio in the repeat runs, not every such curve was filed as active; the % refers to the signal ratio)
Outline: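 CRE-bla HEK293T cells plated 18 h, then given compound plus NKH477 at 0.25 uM final for 3 h at 37C. Beta-lactamase reporter read with LiveBLAzer B/G FRET substrate after 2 h at room temperature.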

[17] = biological target: D(2) dopamine receptor (Homo sapiens) (UniProt P14416); assay: Dopamine D2 receptor (DRD2) small molecule agonists, cell-based qHTS assay (AID 1963594); note: nearly all actives have a fitted effect of over 35% in size
Outline: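 HEK293 cells stably expressing DRD2 were cultured 24 h at 37 C, then given Ro20-1724 (0.1 mM final) and compounds for 10 min at room temperature. NKH477 (200nM) was then added for 30 min. cAMP was read by HTRF.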

[18] = biological target: D(2) dopamine receptor (Homo sapiens) (UniProt P14416); assay: Dopamine D2 receptor (DRD2) small molecule antagonists, cell-based qHTS assay (AID 1963595; active = well fitted inhibition curve with a large enough effect in the signal ratio in the repeat runs, with a control signal flat; the % refers to the signal ratio)
Outline: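 Stable D2 receptor HEK293 line, 24 h after seeding. Compound preincubated 10 min, then quinpirole (12 nM) with forskolin analogue NKH477 (200 nM), 30 min, room temperature. Detection by time-resolved FRET of cAMP.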

[19] = cAMP Responsive Elements (CRE) small molecule agonists, cell-based qHTS assay (AID 1963590)
Outline: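 CRE-bla HEK 293T cells, 2,000/well in DMEM with 10% dialyzed FBS and 25 mM HEPES, pre-incubated 18 h at 37 C, then exposed to compound 3 h at 37 C. Beta-lactamase reporter read with LiveBLAzer B/G FRET substrate after 2 h at room temperature.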

[20] = biological target: Beta-2 adrenergic receptor (Homo sapiens) (UniProt P07550); assay: Adrenergic beta2 receptor (ADRB2) small molecule antagonists, cell-based qHTS assay (AID 1963592); note: series mostly up to about 92 µM; nearly all actives have a fitted effect of over 50% in size
Outline: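 Cells (CHO, stable ADRB2 overexpression) incubated 18-20hr at 37C; compounds added from DMSO; agonist mix (1nM isoproterenol, 100uM IBMX, 25uM Ro-20-1724) added; 0.5hr RT; d2-cAMP and anti-cAMP-cryptate added; 1hr RT; 665/615 nm read.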

Chain of 5-hydroxytryptamine receptor 2A (Homo sapiens) (P28223 whole entry, looked up): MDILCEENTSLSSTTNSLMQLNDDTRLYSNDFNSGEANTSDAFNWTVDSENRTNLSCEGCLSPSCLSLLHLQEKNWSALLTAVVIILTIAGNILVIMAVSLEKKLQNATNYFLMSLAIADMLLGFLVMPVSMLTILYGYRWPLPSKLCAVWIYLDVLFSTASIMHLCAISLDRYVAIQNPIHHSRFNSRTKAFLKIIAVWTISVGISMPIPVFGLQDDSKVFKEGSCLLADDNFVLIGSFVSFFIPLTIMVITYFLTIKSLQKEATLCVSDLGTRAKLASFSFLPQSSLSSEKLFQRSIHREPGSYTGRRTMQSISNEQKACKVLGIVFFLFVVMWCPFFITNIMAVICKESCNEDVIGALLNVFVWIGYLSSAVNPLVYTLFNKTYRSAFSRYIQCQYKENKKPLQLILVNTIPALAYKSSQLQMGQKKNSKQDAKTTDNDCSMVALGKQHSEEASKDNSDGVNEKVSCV
Chain of Gonadotropin-releasing hormone receptor (Homo sapiens) (P30968 whole entry, looked up): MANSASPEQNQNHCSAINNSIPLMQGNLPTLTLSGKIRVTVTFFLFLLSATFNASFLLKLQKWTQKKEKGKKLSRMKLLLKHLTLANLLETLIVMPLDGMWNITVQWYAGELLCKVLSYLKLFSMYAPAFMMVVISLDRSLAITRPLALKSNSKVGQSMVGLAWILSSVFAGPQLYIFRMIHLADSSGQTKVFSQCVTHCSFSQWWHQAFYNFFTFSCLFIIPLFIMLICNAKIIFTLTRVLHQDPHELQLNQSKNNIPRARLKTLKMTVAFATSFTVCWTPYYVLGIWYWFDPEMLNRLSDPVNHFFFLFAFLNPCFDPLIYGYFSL
Chain of Beta-2 adrenergic receptor (Homo sapiens) (P07550 whole entry, looked up): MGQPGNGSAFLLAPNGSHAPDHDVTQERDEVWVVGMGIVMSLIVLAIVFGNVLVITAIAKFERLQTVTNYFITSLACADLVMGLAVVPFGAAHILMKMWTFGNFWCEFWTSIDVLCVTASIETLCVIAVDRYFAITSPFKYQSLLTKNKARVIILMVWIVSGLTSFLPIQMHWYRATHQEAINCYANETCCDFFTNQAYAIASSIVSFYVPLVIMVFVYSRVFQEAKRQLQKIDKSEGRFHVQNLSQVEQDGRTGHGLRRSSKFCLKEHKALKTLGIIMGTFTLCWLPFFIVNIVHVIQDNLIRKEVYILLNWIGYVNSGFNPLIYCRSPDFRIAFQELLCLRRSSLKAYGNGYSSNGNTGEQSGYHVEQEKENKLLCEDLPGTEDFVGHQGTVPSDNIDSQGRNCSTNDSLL
Chain of Muscarinic acetylcholine receptor M1 (Homo sapiens) (P11229 whole entry, looked up): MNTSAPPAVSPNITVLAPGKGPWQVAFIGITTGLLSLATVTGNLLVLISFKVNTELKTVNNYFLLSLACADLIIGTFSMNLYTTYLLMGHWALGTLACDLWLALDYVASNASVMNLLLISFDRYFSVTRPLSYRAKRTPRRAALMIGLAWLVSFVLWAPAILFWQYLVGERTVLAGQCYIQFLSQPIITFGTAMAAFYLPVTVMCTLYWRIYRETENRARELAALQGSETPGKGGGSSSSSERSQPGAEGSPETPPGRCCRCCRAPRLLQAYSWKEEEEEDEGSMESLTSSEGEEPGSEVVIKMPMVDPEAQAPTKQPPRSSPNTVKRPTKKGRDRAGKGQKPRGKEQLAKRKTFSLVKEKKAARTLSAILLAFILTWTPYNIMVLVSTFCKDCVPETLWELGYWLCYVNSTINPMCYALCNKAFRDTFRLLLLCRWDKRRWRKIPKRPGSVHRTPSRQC
Chain of D(2) dopamine receptor (Homo sapiens) (P14416 whole entry, looked up): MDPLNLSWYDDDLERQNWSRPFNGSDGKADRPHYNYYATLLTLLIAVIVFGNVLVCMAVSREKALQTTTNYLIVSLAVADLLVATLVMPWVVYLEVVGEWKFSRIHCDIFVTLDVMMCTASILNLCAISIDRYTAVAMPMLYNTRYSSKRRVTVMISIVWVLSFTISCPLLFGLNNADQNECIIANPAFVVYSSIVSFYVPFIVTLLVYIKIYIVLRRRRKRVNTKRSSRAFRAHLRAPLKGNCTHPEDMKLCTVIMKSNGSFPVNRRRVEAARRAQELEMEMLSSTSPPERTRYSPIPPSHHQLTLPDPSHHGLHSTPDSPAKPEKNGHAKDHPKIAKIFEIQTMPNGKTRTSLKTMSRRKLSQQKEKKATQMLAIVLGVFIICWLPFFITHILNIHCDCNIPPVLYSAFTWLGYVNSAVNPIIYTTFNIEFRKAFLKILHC
Chain of KiSS-1 receptor (Homo sapiens) (Q969F8 whole entry, looked up): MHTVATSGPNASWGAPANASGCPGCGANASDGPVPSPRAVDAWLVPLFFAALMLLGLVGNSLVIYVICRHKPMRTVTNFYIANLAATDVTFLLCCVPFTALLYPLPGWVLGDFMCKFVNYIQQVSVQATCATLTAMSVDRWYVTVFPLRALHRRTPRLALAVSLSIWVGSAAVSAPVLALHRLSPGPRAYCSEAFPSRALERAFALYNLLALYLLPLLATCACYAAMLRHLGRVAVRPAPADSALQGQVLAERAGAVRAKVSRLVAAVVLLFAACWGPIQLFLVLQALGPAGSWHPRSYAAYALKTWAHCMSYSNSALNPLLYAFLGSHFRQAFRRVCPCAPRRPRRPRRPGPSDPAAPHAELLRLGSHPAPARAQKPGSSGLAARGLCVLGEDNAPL

| SMILES | Potency [1] | Potency [2] | Potency [3] | Potency [4] | Potency [5] | Potency [6] | Potency [7] | Potency [8] | Potency [9] | Potency [10] | Potency [11] | Potency [12] | Potency [13] | Potency [14] | Potency [15] | Potency [16] | Potency [17] | Potency [18] | Potency [19] | Potency [20] |
| --- | --- | --- | --- | --- | --- | --- | --- | --- | --- | --- | --- | --- | --- | --- | --- | --- | --- | --- | --- | --- |
| [Cl][Sn]([Cl])([Cl])[Cl] | inactive | inactive | inactive | inactive | inactive | inactive | inactive | inactive | inactive | inactive | inactive | inactive | inactive | inactive | inactive | inactive | inactive | inactive |  |  |
| O=C(Cl)C(Cl)(Cl)Cl | inactive | inactive | inactive | inactive | inactive | inactive | inactive | inactive | inactive | inactive | inactive | inactive | inactive | inactive | inactive |  | inactive | inactive | inactive |  |
| CCC(OC(C)=O)C(CC(C)NC)(c1ccccc1)c1ccccc1 (configuration not stated) | 54900 nM (active) | inactive | inactive | inactive | inactive | inactive | inactive | inactive | inactive | inactive | inactive | inactive |  | inactive | inactive | inactive | inactive | inactive |  | inactive |
| CCC1COC(Cn2cncn2)(c2ccc(Cl)cc2Cl)O1 (configuration not stated) | inactive | inactive | inactive | inactive | inactive | inactive | inactive | inactive | inactive | inactive | inactive | inactive | inactive | inactive | inactive |  | inactive | inactive |  |  |
| CC1(C)[C@H](/C=C2\CCSC2=O)[C@@H]1C(=O)OCc1coc(Cc2ccccc2)c1 | inactive | 61100 nM (active) | inactive | inactive | inactive | inactive | inactive | inactive | inactive | inactive | inactive | 2650 nM (active) | inactive | inactive |  |  |  | inactive |  | inactive |
| CCCC[P+](CC)(CCCC)CCCC (tested in a mixture with another compound) | inactive | inactive | inactive | inactive | inactive | inactive | inactive | inactive | inactive | inactive | inactive | inactive | inactive | inactive |  | inactive | inactive | inactive |  | inactive |
| Oc1ccc(Cl)c(Cl)c1Cl | inactive | inactive | inactive | inactive | inactive | inactive | inactive | inactive | inactive | inactive | inactive | inactive | inactive |  |  | inactive | inactive | inactive |  | inactive |
| C[C@@H]1CC2=CC(=O)CC[C@@H]2[C@H]2CC[C@@]3(C)[C@@H](CC[C@]3(C)O)[C@@H]21 | inactive | inactive | inactive | inactive | inactive | inactive | inactive | inactive | inactive | inactive | inactive | inactive | inactive | inactive | inactive |  | inactive | inactive |  |  |
| CC(Cc1ccccc1)NCc1ccccc1Cl (configuration not stated) | inactive | inactive | inactive | inactive | inactive | inactive | inactive | inactive | inactive | inactive | inactive | inactive | inactive | inactive |  | inactive |  |  | inactive |  |
| CS(=O)(=O)c1ccc(C(=O)C2C(=O)CCCC2=O)c(Cl)c1COCC(F)(F)F | inactive | inactive | inactive | inactive | inactive | inactive | inactive | inactive | inactive | inactive | inactive | inactive | inactive | inactive |  |  | inactive | inactive |  | inactive |
| Cn1c(CCCC(=O)O)nc2cc(N(CCCl)CCCl)ccc21 | inactive | inactive | inactive | inactive | inactive | inactive | inactive | inactive | inactive | inactive | inactive | inactive | inactive | inactive | inactive |  |  | inactive | inactive | inactive |
| CCC(COC(=O)c1cc(OC)c(OC)c(OC)c1)(c1ccccc1)N(C)C (configuration not stated) | inactive | inactive | inactive | inactive | inactive | inactive | inactive | inactive | inactive | inactive | inactive | inactive | inactive | inactive | inactive |  | inactive | inactive |  | inactive |
| COC1CC(=C(c2cccs2)c2cccs2)C[N+](C)(C)C1 (configuration not stated) | inactive | inactive | inactive | inactive | inactive | inactive | inactive | inactive | inactive | inactive | inactive | inactive | inactive |  | inactive | inactive |  |  | inactive |  |
| ClCCCCl | inactive | inactive | inactive | inactive | inactive | inactive | inactive | inactive | inactive | inactive | inactive | inactive | inactive |  | inactive | inactive | inactive | inactive | inactive | inactive |
| COc1cc(CCN)cc(OC)c1OC | inactive | inactive | inactive | inactive | inactive | inactive | inactive | inactive | inactive | inactive | inactive | 182 nM (active) | 75.2 nM (active) | inactive | inactive | inactive | inactive | inactive | inactive |  |
